ALR H2O2 inh – inhibitors of human ALR sulfhydryl oxidase, primary screen, biochemical, H2O2 detection, HRP-luminol luminescence, single point. FAD-linked sulfhydryl oxidase ALR (Homo sapiens), P55789. purified ALR, DTT oxidation. inhibition, % (no concentration beside the values). 290,000 compounds, 3.8% hits. AID 485317, 2010;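 active = mean replicate inhibition above about 79%, with every replicate also reaching it, limit read from the data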
Target sequence (P55789 whole entry, looked up): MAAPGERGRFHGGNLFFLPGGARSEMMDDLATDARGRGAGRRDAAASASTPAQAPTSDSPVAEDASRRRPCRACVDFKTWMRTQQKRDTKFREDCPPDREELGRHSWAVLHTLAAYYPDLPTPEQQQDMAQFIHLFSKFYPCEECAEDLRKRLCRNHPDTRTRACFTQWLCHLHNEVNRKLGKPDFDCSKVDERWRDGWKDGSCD
SUMO HTRF inh – inhibitors of in vitro SUMOylation cascade, primary screen, biochemical, HTRF, uHTS; SUMO-conjugating enzyme UBC9 (Homo sapiens), P63279; 290,000 compounds, 0.36% hits; inhibition, % at 35 µM; HTRF SUMOylation assay, SAE1/SAE2 + UBC9; in the data active = inhibition above about 50%, passing the limit was not always enough
Target sequence (P63279 whole entry, looked up): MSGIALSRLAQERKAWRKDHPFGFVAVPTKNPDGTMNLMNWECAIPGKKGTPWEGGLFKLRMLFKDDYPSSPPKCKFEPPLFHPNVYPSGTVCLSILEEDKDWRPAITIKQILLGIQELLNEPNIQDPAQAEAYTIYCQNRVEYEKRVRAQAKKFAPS
PABP polyA inh – PABP poly(A) RNA binding inhibitors, primary screen, biochemical, fluorescence polarization, uHTS | Polyadenylate-binding protein 1 (Homo sapiens), P11940 | inhibition, % at 35 µM | 290,000 compounds, 1% hits | AID 2014, 2009;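 note: calls also rest on retests at 20 µM and on dose response follow-up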
MLLE-PAM2 inh – inhibitors of PABP1 MLLE–PAM2 peptide binding, primary screen, biochemical, fluorescence polarization, FITC-PAM2, GST-MLLE; 360,000 compounds, 0.36% hits; inhibition, % at 20 µM; in the data active = inhibition above about 35%, passing the limit was not always enough;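 note: plate controls were DMSO wells with GST-MLLE for no effect and wells lacking GST-MLLE protein for full effect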
Efflux pump inh – inhibitors of Candida efflux pumps in yeast, primary screen, S. cerevisiae, Nile Red, multiplex | S. cerevisiae Candida pump triplex | inhibition, % at 10 µM | 330,000 compounds, 0.44% hits;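 active = plate passing quality check with inhibition over a set limit, or well fluorescence over plate mean plus 4 SD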;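 note: Nile Red retained in pooled yeast measured as flow cytometry median fluorescence; 0% = buffer negative control and 100% = Enniatin B positive control; higher means more Nile Red kept so more efflux inhibition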
eIF4H inh – human eIF4H binding inhibitors, primary screen, translation initiation inhibitor project, biochemical, uHTS, fluorescence polarization. Eukaryotic translation initiation factor 4H (Homo sapiens), Q15056. eIF4H fluorescence polarization binding assay. inhibition, % at 35 µM. 290,000 compounds, 0.94% hits;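 note: calls also rest on retests at 20 µM and on dose response follow-up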
* marks the source's active call; other numbers are inactive results; ? = inconclusive; . = no result shown. This is a sample that favours compounds with a hit; in the whole collection about 4.7% have one here. Unless noted, the rule behind the calls is not given here.

SMILES	ALR H2O2 inh	SUMO HTRF inh	PABP polyA inh	MLLE-PAM2 inh	Efflux pump inh	eIF4H inh
O=c1[nH]c(C2CC2)nc2sc3c(c12)CCCC3	-0.7	6.5	-3.8	7.0	0.0	-4.7
O=C1/C(=C\c2cccc(O)c2O)SC(=S)N1Cc1ccccc1	.	1.4	9.4	18.7	-0.1	2.9
CCN(CC)c1ccc(/C=N/NC(=O)c2c(Cl)cnn2C)c(O)c1	98.7*	-14.2	6.8	8.9	-0.3	3.3
Clc1ccc2oc(-c3ccccn3)nc2c1	1.1	6.3	58.1*	-24.3	-0.1	16.1*
O=C(C1=C(O)C(=O)N(c2ccccc2)C1c1ccc([N+](=O)[O-])cc1)c1cccs1 (stereo unspecified)	89.3*	7.8	27.2	15.8	-0.1	43.7
COc1ccc2c(c1)c(C(=O)N/N=C/c1ccc(O)c(O)c1)c(C)n2C	99.5*	-7.2	5.5	1.3	4.2	-8.8
OCCNc1nc(Nc2ccc(O)cc2)nc2ccccc12	98.8*	-15.3	-3.2	-4.5	0.1	-6.1
COCCNc1nc(NCc2cccc(OC)c2)c2sc(-c3ccccc3)cc2n1	.	.	.	8.9	.	.
CN(C)c1ccc(-c2ccnc3c2CC(C)(C(=O)NCCC(F)(F)F)O3)cc1 (stereo unspecified)	.	.	.	-4.7	.	.
COc1ccc(/C=N/NC(=O)c2cc(C)oc2C)cc1OC	-10.3	8.6	1.1	7.0	0.0	-2.3
Cc1ccc(NC2CCCN(C(=O)CCc3ccncc3)C2)cc1C (stereo unspecified)	98.3*	-4.9	-11.5	4.5	0.0	-2.5
CN(CC(=O)Nc1ccccc1N1CCOCC1)S(=O)(=O)c1ccc(F)cc1	-14.2	-0.7	-6.2	-4.5	0.0	5.7
CC1=C(C(=O)N(C(C)C)C(C)C)CC(CC(=O)NCCc2ccccn2)C(=O)N1Cc1ccc(F)cc1 (stereo unspecified)	.	.	.	2.0	.	.
O=C(NC1CCCC1)C(c1ccccn1)N(C(=O)c1csnn1)c1ccc(F)cc1 (stereo unspecified)	-6.3	7.8	1.5	-14.0	0.0	-4.2
Cc1cccc(C(=O)NC(=S)Nc2ccccc2C(F)(F)F)c1	-8.1	-8.6	-12.7	22.6	-0.1	-10.8
O=C(O)C1C2CC3OC(=O)C1C3C2 (stereo unspecified)	.	.	.	1.9	.	.
CC(C)Cn1c(N)c(C(=O)COC(=O)CCNS(=O)(=O)c2ccccc2)c(=O)n(C)c1=O	-0.2	.	.	-17.2	-0.1	.
COc1cc(/C=N/NC(=S)NCCN2CCOCC2)ccc1O	99.0*	0.9	17.6	-45.6	-0.2	-6.9
COC(=O)C1CCN(CC(=O)Nc2sc3c(c2C#N)CCC3)CC1	.	7.3	8.7	-5.8	0.1	12.8
O=c1[nH]n(-c2cccc3cccnc23)c(=O)c2ccccc12	-8.0	-2.0	-5.0	-1.1	0.0	-1.7
Cn1c(-c2ccccc2)cnc1NCc1ccccc1	74.3	-5.4	7.4	0.3	0.0	15.7
Cc1cccc(S(=O)(=O)C(C#N)c2nc3ccccc3nc2N2CCOCC2)c1 (stereo unspecified)	18.5	33.6	?	4.4	0.1	?
COCCCNCCCOc1ccc(Cl)cc1Br	-6.7	5.2	-0.3	-3.9	0.0	-0.6
CCN(c1ccc(C)c(C)c1)S(=O)(=O)c1ccc2c(c1)CCN2C(=O)CCC(=O)O	98.8*	19.8	-3.8	1.5	0.1	2.6
CCOC(=O)C1=CCC(c2ccc(C#N)cc2)N(S(=O)(=O)c2ccc(C)cc2)C1 (stereo unspecified)	.	.	.	2.8	.	.
SMILES	ALR H2O2 inh	SUMO HTRF inh	PABP polyA inh	MLLE-PAM2 inh	Efflux pump inh	eIF4H inh
Cc1ccccc1Nc1c(-c2cccnc2)nc2ccc(Br)cn12	65.6	0.9	-6.9	-9.5	0.0	-8.0
COc1ccc(CCC(C)NCc2cccc(Br)c2)cc1 (stereo unspecified)	-0.7	-0.1	-3.4	6.2	0.4	-5.7
Cc1cc(C)cc(Nc2ccc(C(=O)O)cc2[N+](=O)[O-])c1	-3.1	15.0	13.1	15.4	0.0	-2.3
COc1ccc(-c2nc(CS(=O)CC(=O)NCc3ccc(Cl)cc3)c(C)o2)cc1OC (stereo unspecified)	98.6*	11.3	7.0	6.7	-0.2	-13.7
COc1ccc(NC2CCCN(C(=O)c3cc(CC(C)C)nc(N)n3)C2)cc1 (stereo unspecified)	93.4*	-1.3	6.2	0.1	0.1	-6.8
CN1CCN(/N=C/c2ccc(N(C)c3ccccc3)cc2)CC1	99.1*	5.0	7.5	4.1	0.2	-2.5
Cc1cc(C)n(CC(=O)NNC(=O)COc2ccc(Br)cc2F)n1	-0.8	.	.	101.4*	0.0	.
CCOc1ccc(NC2=CC(=O)CC(c3ccco3)C2)cc1 (stereo unspecified)	-10.6	8.3	1.4	-11.3	-0.1	-1.8
COc1cc(/C=c2\sc3n(c2=O)CCCN=3)ccc1O	99.2*	-2.6	-18.2	-24.1	0.1	-4.4
COc1ccccc1N1CCN(C(=O)[C@H](C)NS(=O)(=O)c2ccc3c(c2)OCCCO3)CC1	.	.	.	41.0*	.	.
O=C1C=CC(=O)c2c(O)c(N3CCN(CCOCCO)CC3)c(Br)c(O)c21	.	.	.	93.9*	.	.
COCCCN1C(=O)C(=O)/C(=C(/O)c2ccc3c(c2)OCCO3)C1c1ccc(C(=O)OC)cc1 (stereo unspecified)	84.6*	22.7	9.4	6.3	-0.1	-12.7
O=C(CN1C(=O)CSc2ccc(S(=O)(=O)N3CCOCC3)cc21)NCCc1ccccc1	.	.	.	-19.2	.	.
O=C(c1cc(-c2ccc(O)cc2)on1)N1CCCC1	99.0*	26.9	0.1	-11.3	-0.1	-11.6
O=C(CSc1ccc(S(=O)(=O)N2CCCC2)cn1)Nc1ccc([N+](=O)[O-])cc1C(F)(F)F	.	.	.	28.7	.	.
N#Cc1c(NC(=O)CN2CCCCC2)sc2c1CCC2	24.1	-2.3	66.2	23.9	0.4	45.4*
CC(NC(=O)c1ccco1)C(=O)N1CCN(C(c2ccccc2)c2ccccc2)CC1 (stereo unspecified)	-5.4	0.5	-3.0	-8.6	0.0	-6.2
CCCCSc1nc(C)cc(SCC(=O)N/N=C/c2ccccc2)n1	-2.0	5.0	-10.2	-1.6	-0.1	-8.3
O=C(/C=C/c1ccc2ccccc2n1)c1cc(Cl)ccc1O	.	11.8	51.0*	-61.9	0.8	67.0
O=C(COC(=O)c1cc[n+]([O-])cc1)Nc1ccc(SC(F)F)cc1	94.6*	12.1	-2.0	0.0	0.1	-13.9
C=CCSc1nnc(NC(=O)CCNC(=O)c2ccccc2Cl)s1	.	.	.	-16.3	.	.
COc1cccc(N2CCN(c3ccc4nnc(CCC(=O)Nc5ncccc5C)n4n3)CC2)c1	99.2*	6.8	9.8	-12.5	0.0	1.9

Screening data (PubChem BioAssay)
